Data reported in PubChem BioAssay (EPA / NIEHS).
Records with an inconclusive call do not appear. Calls of active or inactive are those of the source. Rule for the calls: active = hit-call score of the fitted dose curve at least 0.9, where 1 is the maximum; inconclusive = response in the unintended direction; inactive = score below 0.9.

System: not listed separately
Experiment: Tanguay_ZF_120hpf_ActivityScore_legacy: (Legacy) Oregon State University Tanguay Lab 120 Hour Post-fertilization zebrafish Assay Score for Activity (AID 2283742);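 for AC50: dechorionated Tropical 5D wild-type zebrafish embryos held singly per well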
In short: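 Dechorionated 5D embryos, one per well, static exposure 6–120 hpf, 28C, sealed and dark; final DMSO 0.64% (vol/vol). Brightfield binary scoring of mortality plus 18 endpoints; gain-of-signal fit versus DMSO baseline.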

| SMILES | outcome | AC50 |
| --- | --- | --- |
| O=C(O)c1[nH]n(-c2ccc(S(=O)(=O)O)cc2)c(=O)c1N=Nc1ccc(S(=O)(=O)O)cc1 | inactive |  |
| CCOCCOCCO | inactive |  |
| CSc1ccc(Oc2ccc(S(N)(=O)=O)cc2CN(C)C)cc1C |  | 22.8 µM (active) |
| CN(C)C(=O)NC1(c2ccccc2)CCN(CC[C@@]2(c3ccc(F)c(F)c3)CN(C(=O)c3ccccc3)CCO2)CC1 | inactive |  |
| CCCCC(CC)CO (stereo unspecified) | inactive |  |
| CC(C)(C)c1ccccc1 |  | 24.6 µM (active) |
| CCCCC(CC)COC(=O)CCCCCCCC(=O)OCC(CC)CCCC (stereo unspecified) | inactive |  |
| CN(C)C(=O)NC1(c2ccccc2)CCN(CCC[C@]2(c3ccc(Cl)c(Cl)c3)CCCN(C(=O)c3ccccc3)C2)CC1 | inactive |  |
| NC1CCCCC1 | inactive |  |
| C/C=C/C=C/C(=O)O | inactive |  |
| CN(C)CCCN(C)CCCN(C)C | inactive |  |
| O=C(O)CC(O)(CC(=O)O)C(=O)O | inactive |  |
| COC(=O)[C@H]1[C@H]2C[C@@H]3c4[nH]c5cc(OC)ccc5c4CCN3C[C@H]2C[C@@H](OC(=O)c2cc(OC)c(OC)c(OC)c2)[C@@H]1OC | inactive |  |
| CO[C@@H]1COCC[C@@H]1N[C@@H]1CC[C@@](C(=O)N2CCc3ncc(C(F)(F)F)cc3C2)(C(C)C)C1 | inactive |  |
| CC(=O)OC1CC(C)OC(C)O1 (stereo unspecified) | inactive |  |
| CCCCCCCC(=O)OC | inactive |  |
| Cn1cnc2c1c(=O)[nH]c(=O)n2C | inactive |  |
| CC1=C(C)S(=O)(=O)CCS1(=O)=O | inactive |  |

Target: Luciferin 4-monooxygenase (Photinus pyralis) (UniProt P08659)
Sequence (P08659 whole entry, looked up): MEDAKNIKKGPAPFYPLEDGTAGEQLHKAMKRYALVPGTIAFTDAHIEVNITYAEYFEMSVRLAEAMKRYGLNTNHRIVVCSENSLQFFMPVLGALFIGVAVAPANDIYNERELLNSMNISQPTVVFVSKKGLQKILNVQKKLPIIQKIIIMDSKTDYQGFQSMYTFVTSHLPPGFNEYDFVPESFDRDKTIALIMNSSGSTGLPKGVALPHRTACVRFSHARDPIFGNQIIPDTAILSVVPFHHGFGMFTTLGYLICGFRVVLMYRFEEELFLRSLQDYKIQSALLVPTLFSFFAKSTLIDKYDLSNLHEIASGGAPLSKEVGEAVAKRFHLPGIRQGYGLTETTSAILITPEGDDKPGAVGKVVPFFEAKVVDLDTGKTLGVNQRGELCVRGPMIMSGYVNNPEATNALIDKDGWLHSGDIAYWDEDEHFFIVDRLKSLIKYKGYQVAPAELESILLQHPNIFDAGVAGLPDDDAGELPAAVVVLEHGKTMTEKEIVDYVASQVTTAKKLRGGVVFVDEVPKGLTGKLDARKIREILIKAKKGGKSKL
Experiment: CCTE_Simmons_QuantiLum_inhib_2: CCTE's Firefly Luciferase Inhibition Assay, Simmons Lab (AID 2283767)
In short: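 First, 5 ng purified luciferase in phosphate buffer with BSA is dispensed per well. Next, test chemicals (5 nM to 87.5 uM final, 0.5% DMSO) are added and incubated 30 min at 37C in darkness. Finally, luciferin reagent is injected and luminescence read kinetically.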

| SMILES | outcome |
| --- | --- |
| C/C=C/c1ccc(OC)cc1 | inactive |
| Cc1occc(=O)c1O | inactive |
| CC(C)NCC(O)c1ccc(O)c(O)c1 (stereo unspecified) | inactive |
| C/C=C/C=C/C(=O)O | inactive |
| COC(=O)[C@H]1[C@H]2C[C@@H]3c4[nH]c5cc(OC)ccc5c4CCN3C[C@H]2C[C@@H](OC(=O)c2cc(OC)c(OC)c(OC)c2)[C@@H]1OC | inactive |
| O=C1c2c(O)cccc2Cc2cccc(O)c21 | inactive |

System: not listed separately
Experiment: ACEA_AR_agonist_AUC_viability: ACEA Biosciences xCELLigence Real-Time Cell Analysis on Androgen Receptor Agonism for Viability (AID 2283775);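 for AC50: viability read 80 hours after compound addition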
In short: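 22Rv1 cells; impedance growth kinetics; 8-pt 1:4 dilutions from 100 uM top final, ≤0.5% DMSO; n = 2; 80 h read; AUC viability, loss-of-signal vs DMSO.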

| SMILES | outcome | AC50 |
| --- | --- | --- |
| OCC(CO)n1cnc(-c2ccc(F)cc2)c1-c1ccnc(Oc2ccccc2)n1 | inactive |  |
| O=C(O)c1[nH]n(-c2ccc(S(=O)(=O)O)cc2)c(=O)c1N=Nc1ccc(S(=O)(=O)O)cc1 | inactive |  |
| CCOCCOCCO | inactive |  |
| CCCC(=O)O | inactive |  |
| NC(=Nc1ccccc1)Nc1ccccc1 | inactive |  |
| CSc1ccc(Oc2ccc(S(N)(=O)=O)cc2CN(C)C)cc1C |  | 65.2 µM (active) |
| CN(C)C(=O)NC1(c2ccccc2)CCN(CC[C@@]2(c3ccc(F)c(F)c3)CN(C(=O)c3ccccc3)CCO2)CC1 |  | 47 µM (active) |
| C/C=C/c1ccc(OC)cc1 | inactive |  |
| COc1ccc(C(=O)Nc2nc3ccccc3c(NCc3ccccc3)c2C#N)cc1 |  | 24 µM (active) |
| CCCCC(CC)COC(=O)CCCCCCCC(=O)OCC(CC)CCCC (stereo unspecified) | inactive |  |
| CN(C)C(=O)NC1(c2ccccc2)CCN(CCC[C@]2(c3ccc(Cl)c(Cl)c3)CCCN(C(=O)c3ccccc3)C2)CC1 |  | 16.2 µM (active) |
| NC1CCCCC1 | inactive |  |
| COC(=O)CCC(=O)OC | inactive |  |
| CN(C)CCCN(C)CCCN(C)C | inactive |  |
| CC1(C)C(=O)NC(=O)N1CO | inactive |  |
| O=C(O)CC(O)(CC(=O)O)C(=O)O | inactive |  |
| COC(=O)[C@H]1[C@H]2C[C@@H]3c4[nH]c5cc(OC)ccc5c4CCN3C[C@H]2C[C@@H](OC(=O)c2cc(OC)c(OC)c(OC)c2)[C@@H]1OC |  | 42.2 µM (active) |
| c1ccc2occc2c1 | inactive |  |
| CO[C@@H]1COCC[C@@H]1N[C@@H]1CC[C@@](C(=O)N2CCc3ncc(C(F)(F)F)cc3C2)(C(C)C)C1 | inactive |  |
| CCCCCCCC(=O)OC |  | 13.9 µM (active) |
| Cn1cnc2c1c(=O)[nH]c(=O)n2C | inactive |  |
| CC1=C(C)S(=O)(=O)CCS1(=O)=O |  | 82.6 µM (active) |
